Measurements taken from PubChem BioAssay AID1345085 (National Center for Advancing Translational Sciences (NCATS), 2018).
Results filed as inconclusive are left out. Unmarked numbers belong to inactive results. Active and inactive are the calls of the source. Calls follow the shape of the dose curve; as a rule, active = well fitted cell-killing curve with a large enough effect; inconclusive = small, poorly fitted or top-dose-only effect, or effect the other way; inactive = no such curve, though single readings can be large or run the other way. *1 amine or outer side, *2 acyl side, *3 side chain or, on linkers, in order; H or OH if unused. Where a SMILES comes first, the peptide text is derived from it. Bridges are numbered along the chain shown (N, C = ends). Roman numbers before positions name the chains, in order. [ ]: non-standard residue; d: D form. Actinocin(9to1) = Cc1c2oc3c(C)ccc(C(=O)[*:1])c3nc-2c(C(=O)[*:2])c(N)c1=O; NMeV = CN[C@H](C(=O)O)C(C)C; Sar = CNCC(=O)O

What follows are molecules tested on CAOV3 (assay: Confirmatory qHTS for gynecologic anti-cancer compounds from libraries of approved drugs and bioactive compounds). Details: gynecologic cancer cell panel viability, ATPlite luminescence, 48 h; series mostly up to 57.6 µM; activity change, negative = viability loss: at the top concentration.
Method in brief: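 ATPlite luminescence read-out of cell viability; IC50 from 11-point 1:3 titrations, 57.5 uM to 0.977 nM, 48 h compound exposure at 37 C, 5% CO2. Cells seeded at 1,000/well 16 h before dosing.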
% is scaled to controls: 0 for no effect and ±100 for the full control effect; potency is read from the fitted curve at half-maximal effect.
Also: nearly all actives have a fitted effect of over 55% in size.

| Structure (SMILES) | Potency | activity change, negative = viability loss |
| --- | --- | --- |
| CNc1nccc(-c2cccnc2Oc2cc(C(=O)Nc3cccc(C(F)(F)F)c3)ccc2C)n1 | 24.3 µM (active) | – |
| O=C(/C=C/c1cccc(S(=O)(=O)Nc2ccccc2)c1)NO | 10.6 µM (active) | – |
| COc1cc(N2CCC(N(C)C)CC2)ccc1Nc1ncc(Cl)c(Nc2ccccc2P(C)(C)=O)n1 | 10.9 µM (active) | – |
| CCCC(=O)O[C@]1(C(=O)CCl)[C@@H](C)C[C@H]2[C@@H]3CCC4=CC(=O)C=C[C@]4(C)[C@@]3(F)C(=O)C[C@@]21C | – | -10.5% |
| Cc1nc(Nc2ncc(C(=O)Nc3c(C)cccc3Cl)s2)cc(N2CCN(CCO)CC2)n1 | 24.3 µM (active) | – |
| NCCOc1cc(C(=O)Nc2cc(OCCN)c3ccccc3n2)nc(C(=O)Nc2cc(OCCN)c3ccccc3n2)c1 | – | -15.8% |
| CCS(=O)(=O)c1cccc(-c2cc(C(=O)NC3CCN(C)CC3)c(C)c3[nH]c4ncc(C)cc4c23)c1 | 0.672 µM (active) | – |
| Cc1cc(SCc2sc(-c3ccc(C(F)(F)F)cc3)nc2C)ccc1OCC(=O)O | – | 6.68% |
| CC(C)Oc1ccc2c(=O)c(-c3ccccc3)coc2c1 | 15.3 µM (active) | – |
| CCCCc1nc2cc(/C=C/C(=O)NO)ccc2n1CCN(CC)CC | 4.85 µM (active) | – |
| CC[C@@]1(O)C(=O)OCc2c1cc1n(c2=O)Cc2c-1nc1ccccc1c2/C=N/OC(C)(C)C | 0.0968 µM (active) | – |
| CN(c1nccc(=O)[nH]1)C1CCN(c2nc3ccccc3n2Cc2ccc(F)cc2)CC1 | – | 3.5% |
| CCN1C[C@H](C)n2c(c(O)c3c(=O)n(Cc4ccc(F)c(Cl)c4)nc(C(=O)NC)c32)C1=O | – | 18.8% |
| CCn1c(-c2nonc2N)nc2c(C#CC(C)(C)O)ncc(OCC3CCCNC3)c21 (centres undefined) | 24.3 µM (active) | – |
| Nc1ccn([C@@H]2O[C@H](CO)[C@@H](O)C2(F)F)c(=O)n1 | 0.217 µM (active) | – |
| CCS(=O)(=O)N1CCN(c2ccc(Nc3ncc(C(N)=O)c(NC4CC4)n3)cc2)CC1 | 6.85 µM (active) | – |
| Cn1cnc2c(F)c(Nc3ccc(Br)cc3F)c(C(=O)NOCCO)cc21 | – | 9.19% |

| Structure (SMILES) | Potency | activity change, negative = viability loss |
| --- | --- | --- |
| CNC(=O)c1ccccc1Nc1nc(Nc2ccc(N3CCOCC3)cc2OC)ncc1Cl | 1.37 µM (active) | – |
| COc1cc(F)c(F)c(Nc2ccc(I)cc2F)c1NS(=O)(=O)C1(CC(O)CO)CC1 (centres undefined) | – | -6.27% |
| Cc1ccc(-n2[nH]c(C)c(N=Nc3cccc(-c4cccc(C(=O)O)c4)c3O)c2=O)cc1C | 27.3 µM (active) | – |
| O=C(c1ccc(F)c(F)c1Nc1ccc(I)cc1F)N1CC(O)([C@@H]2CCCCN2)C1 | 27.3 µM (active) | – |
| Cc1cc(C2CCCCC2)n(O)c(=O)c1 | 12.5 µM (active) | – |
| Cc1ccc(C(=O)N(CCCN)C(c2nc3cc(Cl)ccc3c(=O)n2Cc2ccccc2)C(C)C)cc1 (centres undefined) | 17.2 µM (active) | – |
| Cc1nc(N)sc1-c1ccnc(Nc2ccc(N3CCOCC3)cc2)n1 | 3.43 µM (active) | – |
| CC[C@@]1(O)C(=O)OCc2c1cc1n(c2=O)Cc2cc3c(CN(C)C)c(O)ccc3nc2-1 | 0.544 µM (active) | – |
| Cc1c2oc3c(C)ccc(C(=O)N[C@@H]4C(=O)N[C@H](C(C)C)C(=O)N5CCC[C@H]5C(=O)N(C)CC(=O)N(C)[C@@H](C(C)C)C(=O)O[C@@H]4C)c3nc-2c(C(=O)N[C@@H]2C(=O)N[C@H](C(C)C)C(=O)N3CCC[C@H]3C(=O)N(C)CC(=O)N(C)[C@@H](C(C)C)C(=O)O[C@@H]2C)c(N)c1=O (I: T[dV]P[Sar][NMeV] / II: T[dV]P[Sar][NMeV]; ester I:1-I:C, II:1-II:C; linker I:N-II:N via Actinocin(9to1)) | 0.344 µM (active) | – |
| CC(Oc1ccc2[nH]nc(/C=C/c3cnn(CCO)c3)c2c1)c1c(Cl)cncc1Cl (centres undefined) | 2.73 µM (active) | – |
| Cn1cnc2c(F)c(Nc3ccc(Br)cc3Cl)c(C(=O)NOCCO)cc21 | – | -18.7% |
| C[C@]12CCC(=O)C=C1[C@@H]1C[C@@H]1[C@H]1[C@@H]3[C@@H]4C[C@@H]4[C@@]4(CCC(=O)O4)[C@@]3(C)CC[C@@H]12 | – | 7.13% |
| COc1cccc2c1C(=O)c1c(O)c3c(c(O)c1C2=O)C[C@@](O)(C(=O)CO)C[C@@H]3O[C@H]1C[C@H](N)[C@H](O)[C@H](C)O1 | 2.43 µM (active) | – |
| N#CC1(c2cccc(C(=O)Nc3cc(Oc4ccc5nc(NC(=O)C6CC6)sc5n4)ccc3F)c2Cl)CC1 | – | -11.2% |
| CCc1cccc(CC)c1NC(=O)N1Cc2[nH]nc(NC(=O)c3ccc(N4CCN(C)CC4)cc3)c2C1 | 2.43 µM (active) | – |
| Cc1cnc(Nc2ccc(OCCN3CCCC3)cc2)nc1Nc1cccc(S(=O)(=O)NC(C)(C)C)c1 | 7.69 µM (active) | – |
| CN1CCN(CCOc2cc(OC3CCOCC3)c3c(Nc4c(Cl)ccc5c4OCO5)ncnc3c2)CC1 | – | -11.2% |
